Assay outcomes as filed in PubChem BioAssay.
Many of the other results were omitted from the sample, so hits are more common in it than they were.
Dicer inh – human Dicer pre-microRNA cleavage inhibition; z-score at 25 µM; hit rate 6% among 47,000; cat-ELCCA pre-miR-21 Dicer processing, chemiluminescence; stronger effect = higher value; in the data active means z-score above about 3, passing the limit was not always enough;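 further: plate controls were vehicle for no effect and no enzyme for full effect; higher signal means more uncleaved substrate so more Dicer inhibition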
An asterisk follows results filed as active.

`O=C(O)c1nccnc1C(=O)NCc1csc2ccccc12` gave Dicer inh 1.4.
For CCOC(=O)c1nnn2c1nc(Sc1nnc(-c3ccncc3)o1)c1ccccc12 the results were Dicer inh 0.54.
Screening COC(=O)c1cc(-c2ccc(OC)cc2OC)no1 returned Dicer inh 0.62.
For Clc1ccc(CNCc2cccnc2)cc1 the results were Dicer inh 1.4.
Screening O=C(O)C(Cc1ccccc1)NCc1ccccc1O (centres undefined) returned Dicer inh -0.5.
Cc1ccc2c(=O)c(C(=O)c3ccccc3C)coc2c1 was read as Dicer inh 2.
`O=C1Nc2ccccc2C1=NCCCN=C1C(=O)Nc2ccccc21` gave Dicer inh -1.2.
O=C(Nc1ccc(F)cc1F)c1ccc([N+](=O)[O-])o1 was read as Dicer inh 0.72.
`CCSc1nnc2c(n1)OC(c1ccc(O)c(OC)c1)Nc1ccccc1-2` (centres undefined) gave Dicer inh 1.3.
Screening CC(C)CNc1nc(Oc2ccc(=O)n(C)n2)nc(N2CCOCC2)n1 returned Dicer inh 1.6.
COC(=O)c1ccc(NS(=O)(=O)c2ccc3c4c(cccc24)C(=O)N3)cc1 was read as Dicer inh -0.47.
`Cc1cc(Cl)c(OC(=O)c2c(Cl)cccc2Cl)c(Cl)c1` gave Dicer inh -1.2.
Cc1ccc2oc(-c3ccccc3)c(O)c(=O)c2c1 was read as Dicer inh 1.8.
`Cc1cc(=O)oc(C)c1C(=O)OCC(=O)c1ccc(Br)cc1` gave Dicer inh 5*.
Screening Cc1ccc(/C=N/Nc2ncnc3sccc23)cc1 returned Dicer inh -0.21.
`Cc1ccc(C(=O)C(C)Sc2nnc(-c3ccc4ccccc4c3)n2C)cc1Cl` (centres undefined) gave Dicer inh -0.6.
`CC(C)c1nn2c(=O)c(NC(=O)c3ccccc3)cnc2s1` gave Dicer inh -1.1.
`O=C(Nc1ccc2ccccc2n1)C1=Cc2cc(Cl)ccc2OC1` gave Dicer inh 1.2.
Screening Cc1c(S(=O)(=O)Nc2ccccc2Cl)sc2ccc(Cl)cc12 returned Dicer inh 4.6*.
COC(=O)C1=C(C)NC2=C(C(=O)CC(C)(C)C2)C1c1ccc(OC)cc1 (centres undefined) was read as Dicer inh -1.1.
CC(=O)Oc1ccc2c(c1)oc(=O)c1ccccc12 was read as Dicer inh 0.98.
C#CCSc1nc(C)c2cc(OC)ccc2n1 was read as Dicer inh 1.6.
For CCOc1cc(C2C(C(=O)OCCOC)=C(C)NC3=C2C(=O)CC(c2cccs2)C3)ccc1O (centres undefined) the results were Dicer inh 3.3*.
CC(Sc1nc2ccccc2n1Cc1ccccc1)C(=O)O (centres undefined) was read as Dicer inh 0.76.
Screening O=C(O)c1ncc(C(F)(F)F)cc1Cl returned Dicer inh 1.2.
For Cn1c(=O)c2c(nc(NCCCn3ccnc3)n2Cc2ccc(F)cc2)n(C)c1=O the results were Dicer inh 3.5*.
Screening O=C(Cn1c(=O)sc2ccccc21)NCc1ccccc1 returned Dicer inh 0.61.
CNC(=O)Nc1ccc(C(C)(C)C)cc1Cl was read as Dicer inh 5.1*.
For Cc1c(-c2ccn[nH]2)sc2nc(C(F)(F)F)nn12 the results were Dicer inh -3.3.
`O=C(O)c1cccc(Cn2cnc([N+](=O)[O-])n2)c1` gave Dicer inh -0.2.
`Cn1c(=O)c2c(-c3ccccc3)n(-c3ccc(O)cc3)cc2n(C)c1=O` gave Dicer inh -0.05.
Cc1ccc2ncnc(NC(CC(C)C)C(=O)O)c2c1 (centres undefined) was read as Dicer inh -0.97.
For COc1ccc(C(=O)Cn2c3ccccc3n3nc(-c4ccccc4)nc23)cc1 the results were Dicer inh 0.26.
For COC(=O)c1cc(S(=O)(=O)C(C)C)c(S(C)(=O)=O)s1 the results were Dicer inh -0.98.
For CCOC(=O)C(=CNc1ccc(C(=O)OC)o1)C(=O)OCC the results were Dicer inh 0.79.
Screening O=C1CC(c2ccco2)CC2=C1C(c1cccnc1)n1c(nc3ccccc31)N2 (centres undefined) returned Dicer inh 0.79.
Screening Cc1cccc2c1NC(=O)C2(O)CC(=O)c1ccccc1 (centres undefined) returned Dicer inh -0.04.
For Cc1cccc(NC(=S)N2CCCCC2C)c1 (centres undefined) the results were Dicer inh -0.66.
Screening Nc1ccc2nc(-c3ccccc3)[nH]c2c1 returned Dicer inh -3.4.
`CCOC(=O)c1c(NC(=O)Nc2ccc(Cl)c(Cl)c2)sc2c1CCC(C)C2` (centres undefined) gave Dicer inh -0.21.
CCOc1cc(C2C(C(=O)OCc3ccc(OC)cc3)=C(C)NC3=C2C(=O)CCC3)cc(Cl)c1O (centres undefined) was read as Dicer inh 2.5.
For CCOC(=O)C1C2C=CC3(CN(c4ccccc4C)C(=O)C13)O2 (centres undefined) the results were Dicer inh 0.36.
`CCOC(=O)c1c(C)n(C)c2ccc(OCC(O)CN3CCOCC3)cc12` (centres undefined) gave Dicer inh 1.9.
Screening CCOc1ccc(N=c2ssc(SC)c2-c2ccccc2)cc1 returned Dicer inh -0.88.
For COc1ccc(OC)c(C2C(C#N)=C(N)Oc3n[nH]c(C(C)(C)C)c32)c1 (centres undefined) the results were Dicer inh -1.9.
Screening Cc1ccc(S(=O)(=O)NNC(=S)Nc2cc(C(F)(F)F)cc(C(F)(F)F)c2)cc1 returned Dicer inh 3.7*.
Screening CCS(=O)(=O)n1nc(-c2ccc(Cl)cc2)nc1SC returned Dicer inh 2.7.
Screening O=C(NC1CCSC1=O)c1ccc(-c2ccccc2)cc1 (centres undefined) returned Dicer inh -1.8.
C=C(C)CC1C(=O)N(S(=O)(=O)c2ccccc2Cl)N=C1C (centres undefined) was read as Dicer inh 1.3.
COc1cc(/C=C/c2[nH]c(=O)[nH]c(=O)c2[N+](=O)[O-])ccc1OCc1ccccc1Cl was read as Dicer inh -0.1.
`O=C(CCc1ccccc1)NC1CCSC1=O` (centres undefined) gave Dicer inh 0.1.
`Cc1c(C(=O)O)ccc2c1NC(c1ccc(C(C)C)cc1)C1CC=CC21` (centres undefined) gave Dicer inh 3.4*.
`Cc1ccnc(SCC(=O)n2c(C)c(C)c3ccccc32)n1` gave Dicer inh 3.5*.
For COc1ccc(OC)c(Sc2ccc(Cl)cc2[N+](=O)[O-])c1 the results were Dicer inh 0.07.
For COc1cc(C2N(C)c3ccccc3N2C)ccc1O the results were Dicer inh 0.55.
Screening COc1ccc(NC(=O)N=S2CCN(S(=O)(=O)c3ccc(Cl)cc3)CC2)cc1 returned Dicer inh -0.71.
`O=S(=O)(Nc1ncccn1)c1ccc(C(F)(F)F)cc1Cl` gave Dicer inh 3*.
O=C(/C(=C\c1ccccc1)n1ccnc1)c1ccccc1OCc1ccccc1 was read as Dicer inh -2.5.
O=C1c2oc3ccccc3c(=O)c2C(c2ccc(O)cc2)N1c1nncs1 (centres undefined) was read as Dicer inh -1.4.
For CCOC(=O)N1CCc2c(sc3c2C(=O)NC(c2cc(Br)ccc2O)N3)C1 (centres undefined) the results were Dicer inh -6.9.
Screening Cc1cc(NC(=O)NC(=O)c2ccc(C(C)(C)C)s2)no1 returned Dicer inh 1.4.
`O=C1Nc2ccc(S(=O)(=O)Nc3ccccc3O)c3cccc1c23` gave Dicer inh 8*.
For CC1(C)C2CCC1(CS(=O)(=O)N1CCCN(c3nc4ccc(Cl)cc4s3)CC1)C(=O)C2 (centres undefined) the results were Dicer inh -0.99.
Screening COc1ccc2nc(C)cc(Nc3ccc(Br)cc3)c2c1 returned Dicer inh 5*.
